CYP2C19 act – human CYP2C19 activators, primary screen, biochemical, luminescence; 96,000 tested, under 10 active; Cytochrome P450 2C19 (Homo sapiens), P33261; activation factor at 5 µM; recombinant CYP2C19, luciferin-H EGE luminescence; hits give high values; 0 = fully inhibited enzyme, 1 = untreated enzyme;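 active = activation factor of at least 2 at 5 µM in the primary screen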;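 note: 0 = wells with 2.5 mM tranylcypromine and 1 = vehicle-only wells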
CYP2C19 inhib – blockers of cytochrome P450 2C19 activity – biochemical, luminescence, ADME assay, primary screen; CYP2C19 Supersomes, luciferin-H EGE luminescence, 30 min; inhibition, % at 5 µM; 96,000 tested, 21% active;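 active = CYP2C19 inhibition above a set limit at 5 µM in the primary screen, cut at about 50% in these data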;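 note: plate controls were negative control wells for no effect and 2.5 mM tranylcypromine positive control for full effect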
PLAP activator – PLAP enzyme activators, biochemical, luminescence, HTS; Alkaline phosphatase, placental type (Homo sapiens), P05187; purified PLAP enzyme, luminescent substrate read-out; hits give high values; activation fold at 20 µM; 96,000 tested, 1.2% active; AID 696, 2007; in the data active = activation fold above about 2
Target sequence (P05187 whole entry, looked up): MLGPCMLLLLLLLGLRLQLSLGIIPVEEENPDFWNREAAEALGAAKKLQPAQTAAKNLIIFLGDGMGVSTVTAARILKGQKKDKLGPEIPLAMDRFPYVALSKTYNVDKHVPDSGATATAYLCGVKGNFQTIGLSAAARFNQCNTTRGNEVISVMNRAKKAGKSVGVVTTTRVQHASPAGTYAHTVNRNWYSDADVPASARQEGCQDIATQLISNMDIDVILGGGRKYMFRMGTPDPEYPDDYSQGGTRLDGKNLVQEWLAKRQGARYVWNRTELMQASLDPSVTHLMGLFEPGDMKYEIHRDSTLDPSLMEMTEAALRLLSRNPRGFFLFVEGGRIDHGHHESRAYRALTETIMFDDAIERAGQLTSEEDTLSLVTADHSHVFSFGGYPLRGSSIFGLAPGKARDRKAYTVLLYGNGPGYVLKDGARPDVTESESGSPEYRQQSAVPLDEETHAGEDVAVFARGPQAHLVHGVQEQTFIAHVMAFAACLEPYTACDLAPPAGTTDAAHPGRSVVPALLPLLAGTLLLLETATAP
CYP2C9 inhib – blockers of cytochrome P450 2C9 activity – biochemical, luminescence, ADME assay, primary screen. P11712. CYP2C9 Supersomes, luciferin-H conversion. inhibition, % at 5 µM. 96,000 tested, 20% active. AID 777, 2007;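 active = blocking of liver enzyme CYP2C9 beyond about 50% at 5 µM, limit read from the data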
CYP2C9 act – human CYP2C9 activators, primary screen, biochemical, luminescence; 96,000 tested, 1.4% active; recombinant CYP2C9, luciferin-H conversion; hits give high values; factor 1 = untreated enzyme, 0 = blocked; activation factor at 5 µM; AID 1024, 2008; Cytochrome P450 2C9 (Homo sapiens), P11712;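 active = activation factor of 2 or more for CYP2C9 at a 5 µM dose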;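 note: 0 = sulfaphenazole-blocked wells and 1 = vehicle-only wells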
Starred values were filed as active, the others as inactive; ! = not confirmed by another sample. Shown are actives, neighbours in structure and some others; about 31% of the full set was active somewhere.

Results for Cc1oc(-c2ccc(Cl)cc2)nc1CN1CCC(C(=O)N2CCc3ccccc3C2)CC1 ?
CYP2C19 act: 0.1; CYP2C19 inhib: 90*; PLAP activator: 1.5; CYP2C9 inhib: 15; CYP2C9 act: 0.8

What do the screens show for `Cc1ccc(CNC(=O)CN2C(=O)COc3ccc(C)cc32)cc1`?
CYP2C19 act: 0.3; CYP2C19 inhib: 69*; PLAP activator: 1.1; CYP2C9 inhib: -12; CYP2C9 act: 1.1

How did COc1ccc(/C=N/NC(=O)c2ccoc2C)cc1COc1c(C)cccc1C do in these assays?
CYP2C19 act: 0.8; CYP2C19 inhib: 18; PLAP activator: 0.9; CYP2C9 inhib: 48; CYP2C9 act: 0.5

Results for CSc1nc(C)cc(OCC(=O)n2nc(C)cc2C)n1 ?
CYP2C19 act: 0.6; CYP2C19 inhib: 39; PLAP activator: 1; CYP2C9 inhib: 5; CYP2C9 act: 1

Results for O=C(Cn1ccc2ccccc2c1=O)NCCC(=O)N1CCN(c2cccc(C(F)(F)F)c2)CC1 ?
CYP2C19 act: 0.8; CYP2C19 inhib: 16; PLAP activator: 1.1; CYP2C9 inhib: 24; CYP2C9 act: 0.8

What do the screens show for `CC(=O)Nc1cccc(Oc2cc(C#N)c(C#N)cc2N2CCCCCC2)c1`?
CYP2C19 act: 0; CYP2C19 inhib: 96*; PLAP activator: 1.7; CYP2C9 inhib: 100*; CYP2C9 act: 0

Results for O=C(CSc1nc(C2CC2)nc2ccccc12)N1c2ccccc2Sc2ccc(C(F)(F)F)cc21 ?
CYP2C19 act: 0.9; CYP2C19 inhib: 11; PLAP activator: 1.3; CYP2C9 inhib: 92*; CYP2C9 act: 0.1

What do the screens show for `CCCN(CCC)S(=O)(=O)c1ccc(NS(C)(=O)=O)cc1`?
CYP2C19 act: 1.1; CYP2C19 inhib: -12; PLAP activator: 1.1; CYP2C9 inhib: 7; CYP2C9 act: 0.9

How did N#C/C(=N\O)c1nc(-c2ccccc2)cs1 do in these assays?
CYP2C19 act: 0.7; CYP2C19 inhib: 33; PLAP activator: 1.2; CYP2C9 inhib: 62*!; CYP2C9 act: 0.4

Results for CC(C)CNC(=S)NC1CCCC1 ?
CYP2C19 act: 0.6; CYP2C19 inhib: 35; PLAP activator: 0.8; CYP2C9 inhib: 20; CYP2C9 act: 0.8

How did CCn1c(=O)c2c(n3cnnc13)-c1ccccc1CC21CCCCC1 do in these assays?
CYP2C19 act: 0.8; CYP2C19 inhib: 16; PLAP activator: 0.9; CYP2C9 inhib: 27; CYP2C9 act: 0.7

What do the screens show for `Cc1[nH]n(-c2ccccc2)c(=O)c1/C=N/c1ccccn1`?
CYP2C19 act: 0.9; CYP2C19 inhib: 8; PLAP activator: 2.1*; CYP2C9 inhib: 8; CYP2C9 act: 0.9

What do the screens show for `O=C(Nc1ccncc1)c1ccc(F)cc1`?
CYP2C19 act: 0.1; CYP2C19 inhib: 88*; PLAP activator: 0.9; CYP2C9 inhib: 61*; CYP2C9 act: 0.4

What do the screens show for `CC1=C(C(=O)OCC(C)C)C(c2ccccc2Cl)NC(=O)N1C` (stereo not given)?
CYP2C19 act: 0; CYP2C19 inhib: 98*; PLAP activator: 1.5; CYP2C9 inhib: 84*; CYP2C9 act: 0.2

What do the screens show for `CCOC(=O)N1CCC2(CC1)C(C#N)=C(N)Oc1n[nH]c(CSc3ccc(C)cc3)c12`?
CYP2C19 act: 0.6; CYP2C19 inhib: 42; PLAP activator: 1.1; CYP2C9 inhib: 70*; CYP2C9 act: 0.3

What do the screens show for `COC(=O)c1[nH]c2ccc(C)cc2c1NC(=O)CCN1CCN(C2CCCCC2)CC1`?
CYP2C19 act: 0.9; CYP2C19 inhib: 5; PLAP activator: 1.6; CYP2C9 inhib: -7; CYP2C9 act: 1.1

How did CCCC(C(=O)NC1CCCC1)N(C(=O)Cn1nnc(-c2ccc(C)o2)n1)c1ccccc1OC (stereo not given) do in these assays?
CYP2C19 act: 0.1; CYP2C19 inhib: 88*; PLAP activator: 1.8; CYP2C9 inhib: 81*; CYP2C9 act: 0.2

Results for CCN(CC)S(=O)(=O)c1cccc(NC(=O)Nc2cccc(C(F)(F)F)c2)c1 ?
CYP2C19 act: 0.9; CYP2C19 inhib: 10; PLAP activator: 0.9; CYP2C9 inhib: 45; CYP2C9 act: 0.5

How did COc1cc(/C=C/C(=O)c2ccc(Cl)s2)cc(OC)c1O do in these assays?
CYP2C19 act: 0.5; CYP2C19 inhib: 50*; PLAP activator: 0.6; CYP2C9 inhib: 23; CYP2C9 act: 0.8

Assay outcomes from PubChem BioAssay.
